Results published in PubChem BioAssay AID1159580 (chemical genetic matrix, 2015).
Several values for one entry are separate records, joined by “and”; a condition that tells them apart may be missing. Equal values may be shown once. Out of some 5,500 compounds screened, about 2,000 (36%) were called active. Roughly 18% stayed inconclusive and do not appear here. Cut-off read from the data, not from the text of the source: active = normalized growth mostly below about 0.91 (no sharp cut-off); inconclusive = no clear call, values can overlap the other calls; inactive = mostly above about 0.92. This is one part of the list.

Assay: chemical genetic growth profiling, strain panel (AID 1159580);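 note: tested at 20 µM; growth read once vehicle control cultures reached saturation at 30 °C; 1 = growth at the plate median or of vehicle wells; lower values mean less growth of the strain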
Settings: S. cerevisiae deletion strains, growth OD
[1] = locus YJR075W, strain HOC1, hits give low values
[2] = locus YMR263W, strain SAP30, hits give low values
[3] = locus YMR307W, strain GAS1, hits give low values
[4] = locus YNL322C, strain KRE1, hits give low values
[5] = locus YPL055C, strain LGE1, hits give low values
[6] = locus YPL241C, strain CIN2, hits give low values
[7] = locus YAL040C, strain CLN3, hits give low values
[8] = locus YCL061C, strain MRC1 (second series), hits give low values
[9] = locus YDR363W, strain ESC2, hits give low values
[10] = locus YER002W, strain NOP16, hits give low values
[11] = locus YNL175C, strain NOP13, hits give low values
[12] = locus YNL197C, strain WHI3, hits give low values
[13] = locus YNL224C, strain SQS1, hits give low values
[14] = locus YOR083W, strain WHI5 (second series), hits give low values

Measured: normalized growth

COc1cc2c(cc1O)CC1c3c(cc(O)c(OC)c3-2)CCN1C (stereo not drawn)
inactive: locus YAL021C, strain ccr4, hits give low values 1.02 | locus YAL026C, strain drs2, hits give low values 1.03 | locus YAL030W, strain snc1, hits give low values 1.01 | locus YBL061C, strain skt5, hits give low values 1.02 | locus YBR009C, strain hhf1, hits give low values 1.03 | locus YBR021W, strain FUR4, hits give low values 0.993 | locus YBR023C, strain chs3, hits give low values 1.02 | locus YBR171W, strain sec66, hits give low values 1.01 | locus YBR229C, strain ROT2, hits give low values 0.999 | locus YBR231C, strain swc5, hits give low values 1.01 | locus YBR279W, strain paf1, hits give low values 1.01 | locus YCL011C, strain gbp2, hits give low values 1.02 | locus YCL016C, strain dcc1, hits give low values 1 | locus YCL029C, strain bik1, hits give low values 0.994 | locus YCL061C, strain MRC1, hits give low values 1.01 | locus YCL069W, strain vba3, hits give low values 1.01 | locus YCR088W, strain abp1, hits give low values 1.01 | locus YDL005C, strain med2, hits give low values 1.03 | locus YDL035C, strain GPR1, hits give low values 1 | locus YDL040C, strain nat1, hits give low values 1.01 | locus YDL074C, strain BRE1, hits give low values 1 | locus YDL101C, strain DUN1, hits give low values 0.996 | locus YDL185W, strain tfp1, hits give low values 0.991 | locus YDL192W, strain arf1, hits give low values 0.996 | locus YDR001C, strain nth1, hits give low values 1.01 | locus YDR069C, strain doa4, hits give low values 1.04 | locus YDR101C, strain arx1, hits give low values 0.98 | locus YDR137W, strain rgp1, hits give low values 1.04 | locus YDR159W, strain sac3, hits give low values 1.04 | locus YDR162C, strain NBP2, hits give low values 1 | locus YDR195W, strain ref2 0.999 | locus YDR297W, strain sur2, hits give low values 1.01 | locus YDR318W, strain mcm21, hits give low values 1 | locus YDR334W, strain swr1, hits give low values 1.01 | locus YDR335W, strain msn5, hits give low values 1.01 | locus YDR388W, hits give low values 0.996 | locus YDR392W, strain spt3, hits give low values 0.95 | locus YDR502C, strain sam2, hits give low values 0.993 | locus YEL003W, strain gim4, hits give low values 1.02 | locus YEL037C, strain rad23, hits give low values 1.01 | locus YEL061C, strain CIN8 (second series), hits give low values 1.01 | locus YEL061C, strain CIN8, hits give low values 0.998 | locus YER015W, strain faa2, hits give low values 1.01 | locus YER016W, strain bim1, hits give low values 1.02 | locus YER110C, hits give low values 0.997 | locus YER111C, strain swi4, hits give low values 1.01 | locus YER155C, strain BEM2 (second series), hits give low values 1.03 | locus YER155C, strain BEM2, hits give low values 1 | locus YER167W, strain BCK2, hits give low values 1 | locus YFR010W, strain ubp6, hits give low values 1.02 | locus YGL078C, strain dbp3, hits give low values 0.997 | locus YGL086W, strain mad1, hits give low values 0.978 | locus YGL167C, strain pmr1, hits give low values 1 | locus YGL173C, strain kem1, hits give low values 1.02 | locus YGL227W, strain vid30, hits give low values 1.02 | locus YGL240W, strain doc1, hits give low values 1.01 | locus YGL248W, strain PDE1, hits give low values 1.01 | locus YGL253W, strain hxk2, hits give low values 1 | locus YGR135W, strain pre9, hits give low values 0.986 | locus YGR252W, strain gcn5, hits give low values 0.917 | locus YHR013C, strain ard1, hits give low values 1 | locus YHR027C, strain rpn1, hits give low values 1.02 | locus YHR030C, strain SLT2, hits give low values 1.01 and 0.986 | locus YHR079C, strain IRE1 (second series), hits give low values 0.993 | locus YHR079C, strain IRE1, hits give low values 1.01 | locus YHR094C, strain hxt1, hits give low values 1 | locus YHR129C, strain ARP1, hits give low values 0.994 | locus YHR142W, strain chs7, hits give low values 0.996 | locus YHR200W, strain rpn10, hits give low values 0.988 | locus YIL066C, strain RNR3, hits give low values 1.01 | locus YIL073C, strain SPO22, hits give low values 1.03 | locus YIL125W, strain kgd1, hits give low values 0.986 | locus YIR030C, strain dcg1, hits give low values 0.992 | locus YJL092W, strain hpr5, hits give low values 1.01 | locus YJL095W, strain BCK1 (second series), hits give low values 0.988 | locus YJL095W, strain BCK1, hits give low values 1.01 and 0.996 | locus YJL115W, strain asf1, hits give low values 1.02 | locus YJL129C, strain trk1, hits give low values 1.02 | locus YJL134W, strain LCB3, hits give low values 1.01 | locus YJL154C, strain vps35, hits give low values 1.01 | locus YJL164C, strain tpk1, hits give low values 1.01 | locus YJL166W, strain qcr8, hits give low values 1.01 | locus YJL168C, strain set2, hits give low values 0.988 | locus YJL187C, strain SWE1 (second series), hits give low values 0.998 | locus YJL187C, strain SWE1, hits give low values 1 | locus YJR043C, strain POL32, hits give low values 0.987 | locus YJR066W, strain TOR1, hits give low values 0.946 | [1] 1.01 | locus YKL009W, strain mrt4, hits give low values 1 | locus YKL068W, hits give low values 1.01 | locus YKL085W, strain MDH1 (second series), hits give low values 0.994 | locus YKL085W, strain MDH1, hits give low values 0.994 | locus YKL160W, strain elf1, hits give low values 1.01 | locus YKR001C, strain vps1, hits give low values 1.01 | locus YKR026C, strain gcn3, hits give low values 0.983 | locus YKR091W, strain srl3, hits give low values 1.01 | locus YLL001W, strain dnm1, hits give low values 1 | locus YLL026W, hits give low values 1.02 | locus YLL041C, strain sdh2, hits give low values 1.01 | locus YLR027C, strain aat2, hits give low values 1.01 | locus YLR039C, strain RIC1, hits give low values 1.01 | locus YLR058C, strain SHM2, hits give low values 1.01 | locus YLR102C, strain apc9, hits give low values 0.998 | locus YLR113W, strain HOG1, hits give low values 0.994 | locus YLR221C, strain rsa3, hits give low values 1.01 | locus YLR258W, strain gsy2, hits give low values 1.02 | locus YLR262C, strain YPT6 (second series), hits give low values 1.03 | locus YLR262C, strain YPT6, hits give low values 1.01 | locus YLR268W, strain sec22, hits give low values 0.976 | locus YLR320W, strain mms22, hits give low values 1.02 | locus YLR330W, strain CHS5, hits give low values 1.01 | locus YLR342W, strain FKS1 (second series), hits give low values 0.998 | locus YLR342W, strain FKS1, hits give low values 1 | locus YLR357W, strain rsc2, hits give low values 1.04 | locus YLR370C, strain arc18, hits give low values 1.03 | locus YLR371W, strain rom2, hits give low values 0.996 | locus YLR384C, strain iki3, hits give low values 1.02 | locus YLR418C, strain cdc73, hits give low values 0.98 | locus YML016C, strain PPZ1, hits give low values 1 | locus YML032C, strain rad52, hits give low values 1 | locus YML120C, strain ndi1, hits give low values 1.01 | locus YML124C, strain tub3, hits give low values 0.992 | locus YMR058W, strain fet3, hits give low values 1.01 | locus YMR078C, strain ctf18, hits give low values 1 | locus YMR125W, strain sto1, hits give low values 1.03 | locus YMR129W, hits give low values 1.03 | locus YMR205C, strain PFK2, hits give low values 1.05 | locus YMR223W, strain ubp8, hits give low values 0.986 | locus YMR231W, strain pep5, hits give low values 1.01 | [2] 1 | [3] 0.997 | locus YNL067W, strain RPL9B, hits give low values 0.998 | locus YNL071W, strain lat1, hits give low values 1.02 | locus YNL183C, strain NPR1, hits give low values 0.951 | locus YNL209W, strain ssb2, hits give low values 1.01 | locus YNL233W, strain BNI4, hits give low values 0.992 | locus YNL248C, strain rpa49, hits give low values 1 | locus YNL250W, strain rad50, hits give low values 1 | locus YNL271C, strain bni1, hits give low values 0.992 | locus YNL298W, strain CLA4, hits give low values 0.995 | locus YNL307C, strain MCK1, hits give low values 0.994 | locus YNL322C, strain KRE1 (second series), hits give low values 1.01 | [4] 1 | locus YNR049C, strain mso1, hits give low values 1.01 | locus YNR052C, strain pop2, hits give low values 1.01 | locus YOL012C, strain htz1 0.764 | locus YOL147C, strain pex11, hits give low values 0.998 | locus YOR001W, strain rrp6, hits give low values 1.01 | locus YOR061W, strain CKA2, hits give low values 1.01 | locus YOR069W, strain VPS5, hits give low values 1 | locus YOR070C, strain gyp1, hits give low values 1.02 | locus YOR080W, strain dia2, hits give low values 1.01 | locus YOR083W, strain WHI5, hits give low values 0.997 | locus YOR106W, strain vam3, hits give low values 1.03 | locus YOR136W, strain idh2, hits give low values 0.99 | locus YOR144C, strain elg1, hits give low values 0.993 | locus YOR184W, strain ser1, hits give low values 0.992 | locus YOR231W, strain MKK1, hits give low values 1 | locus YOR265W, strain rbl2, hits give low values 1 | locus YOR270C, strain vph1, hits give low values 1.06 | locus YOR290C, strain snf2, hits give low values 0.999 | locus YOR316C, strain cot1, hits give low values 1 | locus YPL051W, strain arl3, hits give low values 0.994 | [5] 0.988 | locus YPL078C, strain atp4, hits give low values 1.01 | locus YPL106C, strain sse1, hits give low values 1.04 | locus YPL240C, strain hsp82, hits give low values 1.01 | [6] 1 | locus YPL256C, strain CLN2, hits give low values 0.961 | locus YPR119W, strain clb2, hits give low values 0.998 | locus YPR141C, strain kar3, hits give low values 0.985 | locus YPR163C, strain tif3, hits give low values 0.996 | locus YPR167C, strain met16, hits give low values 1 | strain wtn01, hits give low values 0.97

CCCN1CC[C@@H]2c3cc(O)ccc3CC[C@@H]21
inactive: [7] 1.02 | [8] 1.01 | [9] 1.01 | [10] 1.01 | [3] 1 | locus YNL153C, strain GIM3, hits give low values 1.04 | [11] 1.01 | [12] 1.01 | [13] 1.02 | [4] 1.01 | [14] 1.01

COc1ccc2c(c1O)-c1cccc3c1[C@@H](C2)N(C)CC3
inactive: locus YAL013W, strain DEP1, hits give low values 0.986 | [7] 0.995 | [8] 1.01 | [9] 0.994 | [10] 1.01 | locus YGR078C, strain PAC10, hits give low values 1.05 | locus YGR229C, strain SMI1, hits give low values 1.02 | [1] 1 | [2] 0.994 | [3] 1.02 | locus YNL128W, strain TEP1, hits give low values 1.01 | [11] 1.02 | [12] 1.02 | [13] 1.01 | [4] 0.985 | [14] 0.972 | [5] 0.989 | [6] 1.01
